Source: PubChem BioAssay (several laboratories)
APP 5'UTR act – activators of APP 5'UTR luciferase reporter, primary screen, SH-SY5Y cells | SH-SY5Y APP 5'UTR luciferase reporter, luminescence; zero percent = DMSO vehicle wells | activation, % at 2 µM | hit rate 1% among 190,000 | AID 1276, 2008;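 active means activation above a set limit, based on mean plus 3 SD of controls, cut at about 140% in these data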
Wee1 stabilizer – Wee1 degradation inhibitors, primary screen, cell-based, HeLa, Wee1K328M-luciferase, luminescence; HeLa Luc-Wee1K328M stability; 100% = proteasome inhibitor MG132 effect; reporter increase, % at 5 µM; hit rate 1.2% among 220,000;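 active means activation above the mean of all tested compounds plus 3 SD, set per screening run, cut at about 8.8% in these data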;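 further: cells exposed to compound for 20 h before luminescence read; 0% = DMSO alone and 100% = MG132 at 30 µM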
Target sequence (P30291 whole entry K328M): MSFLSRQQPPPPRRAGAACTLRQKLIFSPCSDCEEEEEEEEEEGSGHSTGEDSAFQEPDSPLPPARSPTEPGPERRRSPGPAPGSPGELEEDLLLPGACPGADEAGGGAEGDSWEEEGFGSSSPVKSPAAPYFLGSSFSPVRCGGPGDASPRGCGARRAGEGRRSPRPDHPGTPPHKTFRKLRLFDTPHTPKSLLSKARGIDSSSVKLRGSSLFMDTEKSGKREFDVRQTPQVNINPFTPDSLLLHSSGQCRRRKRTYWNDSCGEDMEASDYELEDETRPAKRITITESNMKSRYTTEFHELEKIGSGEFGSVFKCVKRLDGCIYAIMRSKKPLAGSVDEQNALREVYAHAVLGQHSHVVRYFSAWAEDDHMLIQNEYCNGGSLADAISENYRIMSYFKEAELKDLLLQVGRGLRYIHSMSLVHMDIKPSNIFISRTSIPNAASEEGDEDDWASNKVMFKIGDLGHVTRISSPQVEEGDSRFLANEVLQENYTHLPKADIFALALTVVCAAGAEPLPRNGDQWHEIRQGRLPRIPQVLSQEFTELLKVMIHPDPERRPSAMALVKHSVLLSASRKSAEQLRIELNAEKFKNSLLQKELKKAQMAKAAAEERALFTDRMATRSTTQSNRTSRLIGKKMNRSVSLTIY
APP 5UTR inh – inhibitors of APP translation via 5'UTR reporter, primary screen, APP 5'UTR luciferase, SH-SY5Y cells; inhibition, % at 2 µM; hit rate 0.82% among 190,000; SH-SY5Y APP 5'UTR-luciferase reporter, luminescence;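 active means inhibition above a set limit, derived from the sample mean plus 3 SD, cut at about 45% in these data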
Hsp70 act – Hsp70 transcriptional activators, primary screen, cell-based, HeLa, Hsp70 promoter luciferase, luminescence, 10 µM. AID 1203, 2008. activation, % at 10 µM. HeLa Hsp70 promoter luciferase reporter; scaled: vehicle 0, proteasome-inhibitor control 100%. hit rate 0.04% among 200,000;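 active means activation above the mean across all tested compounds plus 3 SD, cutoff set per campaign, cut at about 5.5% in these data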;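 further: 100% = MG132 at 30 µM as the positive control and 0% = DMSO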
STAT1 activator – STAT1 signaling activators, primary screen, cell-based, HTS, luciferase reporter; NIH 3T3 STAT1-luciferase reporter, IFN-gamma, luminescence; 100% = IFN-gamma alone, no compound; activation (% of control), % at 5.5 µM; hit rate 2.6% among 200,000; AID 932, 2007;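 active means activation above the screen-wide mean activation plus 3 SD, cut at about 130% in these data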;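 further: raw ratio to IFN-gamma control signal so 100% means no change and 0% no light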
NF-kB expr up – activators of NF-kB expression in neurons, primary screen, cell-based, HTS; human neuronal cells, NF-kB reporter expression; hits give high values; fold change at 12.5 µM; hit rate 1.6% among 190,000; AID 1239, 2008; in the data active means fold change above about 3.3
Starred values were filed as active, the others as inactive. Compounds with a hit are over-represented: about 4.8% of the library has one in this group of screens.

What do the screens show for `CCc1ccc(NC(=O)c2noc3c2CCC3)cc1`?
APP 5'UTR act: 144*; Wee1 stabilizer: 1; APP 5UTR inh: -144; Hsp70 act: 0; STAT1 activator: 104; NF-kB expr up: 3.4*

Results for CC1C/C(=N/Nc2nc3ccccc3[nH]2)CC(C)(C)C1 (centres undefined) ?
APP 5'UTR act: 53; Wee1 stabilizer: 10*; APP 5UTR inh: -53; Hsp70 act: 1; STAT1 activator: 124; NF-kB expr up: 0.85

What do the screens show for `O=C(Nc1ccc2c(c1)OCO2)c1cc2nc(C3CC3)cc(C(F)(F)F)n2n1`?
APP 5'UTR act: 2; Wee1 stabilizer: -3; APP 5UTR inh: -2; Hsp70 act: 0; STAT1 activator: 97; NF-kB expr up: 1.3

Results for CCc1ccc(Nc2ncc3c(n2)CC(c2ccc(OC)cc2)CC3=O)cc1 (centres undefined) ?
APP 5'UTR act: 9; Wee1 stabilizer: 0; APP 5UTR inh: -9; Hsp70 act: 0; STAT1 activator: 107; NF-kB expr up: 0.99

What do the screens show for `CCOc1ccc(C2=Nn3c(nnc3-c3ccc(OC)cc3)SC2)cc1`?
APP 5'UTR act: -95; Wee1 stabilizer: 7; APP 5UTR inh: 95*; Hsp70 act: 0; STAT1 activator: 108; NF-kB expr up: 0.77

Results for CC1(C)CC(=O)C=C(NCc2ccco2)C1 ?
APP 5'UTR act: -8; Wee1 stabilizer: 0; APP 5UTR inh: 8; Hsp70 act: 0; STAT1 activator: 100

How did CC1(C)Cc2c(sc(NC(=O)c3ccc(Br)o3)c2C#N)CO1 do in these assays?
APP 5'UTR act: 88; Wee1 stabilizer: 5; APP 5UTR inh: -88; Hsp70 act: 0; STAT1 activator: 133*; NF-kB expr up: 3

Results for COc1ccc(NC(=O)C2C3C=CC(C3)C2C(=O)NCc2ccco2)cc1 (centres undefined) ?
APP 5'UTR act: -4; Wee1 stabilizer: -1; APP 5UTR inh: 4; Hsp70 act: 0; STAT1 activator: 101; NF-kB expr up: 1.1

How did CCN=C1NN=C(c2cc(C)n(CCc3ccccc3)c2C)CS1 do in these assays?
APP 5'UTR act: -6; Wee1 stabilizer: 5; APP 5UTR inh: 6; Hsp70 act: 0; STAT1 activator: 108; NF-kB expr up: 0.93

Results for O=[N+]([O-])c1cccc(-c2ccc(C(=S)N3CCOCC3)o2)c1 ?
APP 5'UTR act: 162*; Wee1 stabilizer: 6; APP 5UTR inh: -162; Hsp70 act: 0; STAT1 activator: 143*; NF-kB expr up: 4.8*

What do the screens show for `O=C1CC(N(Cc2cccs2)C(=O)Nc2ccccc2)C(=O)N1c1ccc(Cl)cc1` (centres undefined)?
APP 5'UTR act: -2; Wee1 stabilizer: 5; APP 5UTR inh: 2; Hsp70 act: 0; STAT1 activator: 102; NF-kB expr up: 0.87

What do the screens show for `O=c1sc2ccccc2n1CCOc1ccccc1`?
APP 5'UTR act: 76; Wee1 stabilizer: -1; APP 5UTR inh: -76; Hsp70 act: 0; STAT1 activator: 142*; NF-kB expr up: 2.6

Results for COc1ccc(OC)c(-c2cc(C(=O)N3CCCc4ccccc43)no2)c1 ?
APP 5'UTR act: -8; Wee1 stabilizer: -1; APP 5UTR inh: 8; Hsp70 act: 0; STAT1 activator: 100; NF-kB expr up: 1

Results for CCOC(=O)c1[nH]c(C)c(C(=O)Nc2ccc(C)c(Cl)c2)c1C ?
APP 5'UTR act: 12; Wee1 stabilizer: 5; APP 5UTR inh: -12; Hsp70 act: 0; STAT1 activator: 97; NF-kB expr up: 1.1

How did O=C(CC(NS(=O)(=O)c1ccc(Cl)cc1)c1ccco1)NCc1cccnc1 (centres undefined) do in these assays?
APP 5'UTR act: 20; Wee1 stabilizer: 0; APP 5UTR inh: -20; Hsp70 act: 0; STAT1 activator: 98; NF-kB expr up: 1.1

Results for N#C/C(=N/Nc1ccccc1[N+](=O)[O-])C(N)=S ?
Wee1 stabilizer: 0

What do the screens show for `COc1ccc(C2c3c4c(n(C)c3CCN2C)CCN(C)C4c2ccc(OC)cc2)cc1` (centres undefined)?
APP 5'UTR act: 12; Wee1 stabilizer: -1; APP 5UTR inh: -12; Hsp70 act: 0; STAT1 activator: 93; NF-kB expr up: 1

What do the screens show for `Cc1ccc2nc(COc3ccc(Cl)cc3)cc(=O)n2c1`?
APP 5'UTR act: 53; Wee1 stabilizer: -2; APP 5UTR inh: -53; Hsp70 act: 0; STAT1 activator: 136*; NF-kB expr up: 2.6

How did C=CCOC(=O)C1=C(C)N=c2s/c(=C3\C(=O)N(CC(=O)O)c4ccccc43)c(=O)n2C1c1ccc(OC)cc1 (centres undefined) do in these assays?
Wee1 stabilizer: 2

Results for O=S1(=O)NC(=NCc2ccco2)c2ccccc21 ?
APP 5'UTR act: -14; Wee1 stabilizer: -1; APP 5UTR inh: 14; Hsp70 act: 0; STAT1 activator: 100; NF-kB expr up: 0.8

Results for Cc1cccc(CSc2cn(CC(=O)N3CCOCC3)c3ccccc23)c1 ?
APP 5'UTR act: 13; Wee1 stabilizer: 2; APP 5UTR inh: -13; Hsp70 act: 0; STAT1 activator: 129*; NF-kB expr up: 2.2

How did CC1=C(C)CC(C(=O)NCC(=O)c2ccccc2)C(C(=O)O)C1 (centres undefined) do in these assays?
APP 5'UTR act: 89; Wee1 stabilizer: -2; APP 5UTR inh: -89; Hsp70 act: 0; STAT1 activator: 133*; NF-kB expr up: 1.6

What do the screens show for `CCOC(=O)C(Sc1nnc2c3ccccc3n(CC)c2n1)C(=O)OCC`?
APP 5'UTR act: 10; Wee1 stabilizer: 2; APP 5UTR inh: -10; Hsp70 act: 0; STAT1 activator: 97; NF-kB expr up: 0.93

Results for CN=c1scc(-c2ccc([N+](=O)[O-])cc2)n1/N=C/c1ccco1 ?
APP 5'UTR act: 196*; Wee1 stabilizer: -2; APP 5UTR inh: -196; Hsp70 act: 0; STAT1 activator: 119; NF-kB expr up: 1.5

How did COc1ccc(-c2csc(NC(=O)c3ccoc3C)n2)cc1 do in these assays?
APP 5'UTR act: 47; Wee1 stabilizer: 2; APP 5UTR inh: -47; Hsp70 act: 0; STAT1 activator: 133*; NF-kB expr up: 1.8

Results for CSc1sc(C)cc1/C=N/O ?
APP 5'UTR act: 11; Wee1 stabilizer: 7; APP 5UTR inh: -11; Hsp70 act: 0; STAT1 activator: 108; NF-kB expr up: 1.2

Results for CC(C)(C)OC(=O)N1CCC[C@H]1C(=O)NCc1ccc(Cl)cc1Cl ?
APP 5'UTR act: 14; Wee1 stabilizer: 10*; APP 5UTR inh: -14; Hsp70 act: 1; STAT1 activator: 100; NF-kB expr up: 1.1

How did Clc1ccc(-c2nnc(CCc3ccccc3)o2)c(Cl)c1 do in these assays?
APP 5'UTR act: 62; Wee1 stabilizer: 3; APP 5UTR inh: -62; Hsp70 act: 0; STAT1 activator: 137*; NF-kB expr up: 2.5
